Screens (PubChem BioAssay)
Keap1-Nrf2 PPI = inhibitors of human Keap1-Nrf2 protein-protein interaction; AID 504523; inhibition, % at 9.4 µM; Q14145; Keap1 Kelch-Nrf2 peptide fluorescence polarization, 1536-well; actives 0.15% (n = 340,000); in the data active means inhibition above about 12%;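 further: human Keap1 Kelch domain with fluorescein labeled Nrf2 9mer peptide probe; higher means more block of Keap1 binding to Nrf2 peptide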
RTF Ca sens act = cardiac RTF calcium sensitization; activation, % at 7.2 µM; IANBD-labeled TnC RTF fluorescence at EC20 calcium; 0% EC20 calcium, 100% full calcium; P19429+P45379; actives 0.24% (n = 340,000);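 active means activation above the mean over all tested compounds plus 3 SD, cut at about 30% in these data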;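 further: rise in fluorescence read as greater calcium sensitivity of cardiac thin filaments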
LANA DNA inh = inhibitors of KSHV LANA C-terminal domain DNA binding; inhibition, % at 9 µM; MBP-C-LANA/FAM-LBS DNA binding, fluorescence polarization; actives 0.078% (n = 340,000);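 active means highest replicate inhibition at or above 60% at 9 µM, even if other replicates fall short; inactive means all replicates below 60% inhibition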
LANA-H2B inh = blocks KSHV LANA binding to histone H2A/H2B | Q9QR71 | cell-free LANA-H2A/H2B peptide, fluorescence polarization | inhibition, % (test concentration not listed) | actives 0.6% (n = 320,000) | AID 2629; in the data active means inhibition mostly above about 10%, no sharp cut-off; inactive means mostly below about 6.7%
Cardiac RTF inh = cardiac RTF calcium desensitization | P19429+P45379 | IANBD-labeled cardiac RTF, Ca2+ fluorescence | inhibition, % at 7.15 µM | actives 0.12% (n = 340,000) | AID 493244;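 active means inhibition above the mean inhibition of all tested compounds plus 3 SD, cut at about 17% in these data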;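 further: assay run at fixed EC70 calcium of 1.6 mM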
A number is an active result; – = inactive; · = no result given; + = active, no number. Most compounds without a hit are left out; they make up all but 0.98% or so of the library.

SMILES	Keap1-Nrf2 PPI	RTF Ca sens act	LANA DNA inh	LANA-H2B inh	Cardiac RTF inh
NS(=O)(=O)c1cc(C(=O)OCC(=O)N2CCOCC2)ccc1Cl	–	–	–	–	–
O=C(Nc1ccc(F)cc1Cl)C1=COCCO1	–	–	–	–	–
COc1cccc(NC(=O)c2sc3ncn(CC(=O)N4CCN(c5ccccn5)CC4)c(=O)c3c2C)c1	–	–	–	–	–
Cc1cn(CC(=O)NCc2ccc3c(c2)OCO3)c(=O)[nH]c1=O	–	–	–	·	–
CC1(C)S[C@@H]2[C@H](NC(=O)C(C(=O)O)c3ccccc3)C(=O)N2[C@H]1C(=O)O (stereo not given in full)	–	–	–	27	–
COCCCn1c(=O)/c(=C\c2ccc(OC(F)F)c(OC)c2)s/c1=C(/C#N)C(N)=O	–	–	–	29.2	–
O=C(CCCN1C(=O)c2cccc3cccc(c23)C1=O)N1CCN(c2ccccc2)CC1	–	–	–	16.8	–
CCc1c2ccccc2nn1-c1ccccc1C(=O)C(C)=O	–	–	–	10.4	–
COc1ccccc1CNC(=O)CSCc1cnn(-c2ccccc2)c1-n1cccc1	–	–	–	–	–
Cc1c(Cc2ccccc2)sc(/N=C/c2c(O)ccc3ccccc23)c1C(N)=O	–	–	–	–	–
O=C(CCNC(=O)c1ccccc1Cl)Nc1nc(-c2ccccc2Cl)cs1	–	–	–	–	–
Cc1c(Cc2ccccc2)sc(/N=C/c2ccc3ccccc3c2)c1C(N)=O	–	–	–	+	–
N#C/C(=C/c1ccc(-c2ccc(S(=O)(=O)N3CCOCC3)cc2)o1)C(=O)NC1CC1	–	–	–	·	–
O=c1c2ccccc2nc(/C=C/c2cccc([N+](=O)[O-])c2)n1CCO	–	–	–	19	–
CC(=O)N1N=C(c2cccs2)CC1c1cccs1 (stereo not given)	–	–	–	–	–
CCCN1C(=O)/C(=C\C=C2\N(CC)c3ccccc3C2(C)C)SC1=S	–	90	–	·	–
CC[n+]1c(/C=C/C=C/N(C(C)=O)c2ccccc2)sc2ccccc21	–	421	–	–	–
O=C1C=CC(=O)N1CCCCCCCCCCN1C(=O)C=CC1=O	–	–	–	·	–
Cc1cnc(NC(=O)CSc2nnc(-c3cccs3)n2C)s1	–	–	–	–	–
O=C1CC(c2ccc(O)c(O)c2)Oc2c1ccc(O)c2O (stereo not given)	–	–	96.7	–	–
Cc1cccc(NC(=O)CSc2ccc3nnc(-c4cccnc4)n3n2)c1	–	–	–	13.2	–
C#CCOc1ccc2ccccc2c1/C=C(/C#N)c1ccc(C(=O)O)cc1	–	–	–	–	–
COc1ccc(/C=C/C(=O)Nc2cc(S(=O)(=O)N3CCOCC3)ccc2N2CCCC2)cc1OC	–	–	–	–	–
Cc1ccccc1C1=C/C(=C(\SS/C(C(=O)c2ccc(OCC(=O)O)c(Cl)c2Cl)=C2\C=C(c3ccccc3C)SS2)C(=O)c2ccc(OCC(=O)O)c(Cl)c2Cl)SS1	–	–	100	·	–
COc1cc(C2C3=C(COC3=O)Oc3cc4c(cc32)OCO4)cc(OC)c1OC(C)=O (stereo not given)	–	–	–	·	–
SMILES	Keap1-Nrf2 PPI	RTF Ca sens act	LANA DNA inh	LANA-H2B inh	Cardiac RTF inh
Cc1ccc(CN(C(=O)c2ccco2)C(C(=O)NC2CCCC2)c2cccnc2)cc1 (stereo not given)	–	–	–	+	–
Cc1ccc(OCc2nnc(SC(C)C(=O)O)n2Cc2ccccc2)cc1 (stereo not given)	–	–	–	10.7	–
O=C(NCC(=O)N(Cc1ccccc1)C(C(=O)NC1CCCC1)c1cccnc1)c1ccco1 (stereo not given)	–	–	–	–	–
CCCCSc1nnc(CNC(=O)C23CC4CC(CC(C4)C2)C3)n1Cc1ccccc1	–	–	–	–	–
COC(=O)Cc1cc(=O)oc2cc(OC)ccc12	–	–	–	67	–
CCCN1C(=O)c2cccc3c(N4CCCCC4)ccc(c23)C1=O	–	75	–	–	–
CN1/C(=C\C=C2/SC(=S)NC2=O)C(C)(C)c2ccccc21	–	344	–	–	–
CCc1ccc(N2CC(C(=O)OCC(=O)N(CC)c3c(N)n(Cc4ccccc4)c(=O)[nH]c3=O)CC2=O)cc1 (stereo not given)	188	–	·	·	–
O=C(Cc1cccs1)Nc1ccc(C(=O)O)cc1	–	–	–	–	–
CC(C)c1ccc(N(CC(=O)NCCCN2CCOCC2)S(=O)(=O)c2ccccc2)cc1	–	–	–	·	–
COCCN(C(=O)/C=C/c1ccccc1)c1nnc(-c2cccnc2)s1	–	–	–	56	–
